# UbGFP stabilizer: ubiquitin-GFP accumulation via proteasome inhibition; Ubiquitin-GFP reporter cells, proteasome inhibition, GFP fluorescence; response scale: untreated = 0%, 10 µM MG-132 = 100%; Potency, µM (series often up to 45.9 µM), inactives show top-dose activation (GFP accumulation), actives largely listed as activators; 67,000 tested, under 10 active; AID 526; active means well fitted activation curve with a large enough effect, not every such curve was filed as active; inconclusive means small, poorly fitted or top-dose-only effect, or another doubt; inactive means no such curve, though single readings can be large or run the other way; further: potency means the concentration at half of the fitted maximal effect
#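 Reporter cells (U2OS, ubiquitin-G76V-GFP fusion) are plated overnight, then treated 4 hr at 37 °C with compound titrations from 46 uM down to 2.9 nM. Activity is scaled against untreated cells and 10 uM MG-132.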
# HBB splicing: modulators of hemoglobin beta chain splicing; AID 925; HBB splicing reporter cell assay, activation; EGFP reporter with mutant IVS2-654 intron; response scale: normalised to 500 nM splice-correcting PNA; actives 0.06% (n = 65,000); Potency, µM (top dose mostly 46.1 µM), for the others: at the top dose activation, usual class: activators; further: potency means the concentration at half of the fitted maximal effect; 0% is about no effect
#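 HeLa cells stably expressing EGFP interrupted by mutant beta-globin intron 2 (IVS2-654), 500/well in 2% FCS. Treated with compound for 2 days at 37C. Splicing correction scored as total well GFP intensity (488 nm excitation, 500-520 nm emission); 500 nM antisense PNA served as control.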
# Imprint erasure: inducers of genomic imprint erasure in mouse ES cells; mouse ES Peg3-LacZ reporter, beta-gal luminescence, 40 h; Potency, µM (series often up to 60.7 µM), for the others: top-dose activity change, positive = activation, hits mostly activators; actives 0.02% (n = 110,000); further: potency means the concentration at half of the fitted maximal effect
#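 Imprint erasure is scored as LacZ activity from the silenced maternal Peg3 allele in feeder-free female ES cells cultured 40 h with LIF. Luminescence is normalized to in-plate negative controls and fitted to the Hill equation.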
# GFP derepression: epigenetic modulators derepressing GFP locus in mouse cells. actives 0.09% (n = 68,000). AID 597. Potency, µM (highest dose often 46.1 µM), inactives show at the top dose GFP derepression (activation). mouse C127i GFP locus derepression, cytometry, 30 h; further: % of control where 0% means no effect
#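 Derepression screen: silenced CMV-GFP reporter in murine C127i cells, 30 h compound incubation at 37 C, washed cells imaged by laser-scanning cytometer to enumerate GFP-expressing objects of 20 to 120 um.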
# p53ts 39C kill: cytotoxicity in p53ts cells at nonpermissive temperature. actives 1.5% (n = 130,000). H1299-p53A138V viability at 39C, ATP luminescence, 24 h. Potency, µM (highest dose often 46.1 µM), without a hit: at the top dose activity change, negative = cell killing, most hits filed as cytotoxic. AID 902; further: potency means the concentration at half of the fitted maximal effect; on the % scale 0 is the no-effect control and ±100 the full control effect; nearly all actives have a fitted effect of over 55% in size
# p53ts 32C kill: kills p53ts cells at the permissive temperature | H1299-p53A138V at 32C, ATP luminescence viability, 24 h | Potency, µM (titrated, usually from 46.1 µM), inactives show at the highest dose activity change, negative = cytotoxicity, usual class: cytotoxic | actives 0.93% (n = 130,000);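 further: potency means the concentration at half of the fitted maximal effect; 0% = DMSO and -100% = full killing by reference compound; nearly all actives have a fitted effect of over 55% in size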
#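 H1299-p53 A138V cells (temperature-sensitive p53) exposed 24 h to up to 46 uM compound at 32C, where p53 is wild-type in conformation. Viability read as ATP luminescence and normalised to DMSO and 100 uM tamoxifen. AC50 fitted with the Hill equation.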
# Active calls of the source: *; u = inconclusive; x = not tested or not shown; ! = repeats disagree; [ ] = dose if it differs, or a comment. Only some compounds are listed: those with a hit (about 1.6% of all), similar ones and a draw of the others. Unless noted, the call rests on the fitted dose curve; in most records, active means well fitted curve in the direction sought with a large enough effect; inconclusive means small, poorly fitted or top-dose-only effect, or another doubt; inactive means no such curve, though single readings can be large; an effect the other way counts as inactive or inconclusive.
SMILES,UbGFP stabilizer,HBB splicing,Imprint erasure,GFP derepression,p53ts 39C kill,p53ts 32C kill
COc1ccccc1-c1nnc(SCC(=O)Nc2ccccc2F)o1,x,x,-43.1%[10.9 µM],x,-1.3%,-19.4%
Cc1ccc(-c2nnc(SCC(=O)Nc3ccccc3F)o2)cc1,1.7%,0.3%,-91.0%,-0.4%,2.51µM*,5.01µM*
CN(C)CCNC(=O)C1CCN(Cc2cc3ccccc3n2Cc2ccccc2)CC1,x,x,-9.0%[10.9 µM],x,12.6µM*,u
Cc1nc2cc(NCc3nc4ccccc4n3Cc3ccccc3)ccc2n1C,x,x,x,x,2µM*,3.98µM*
COc1ccc(C2=C(Nc3ccc(C)cc3C)c3ccccc3C2=O)cc1,x,x,-5.3%[10.9 µM],x,-17.2%,17.4%
CC(C)OCCCNC(=O)CSc1c2c(nc3ccc(Cl)cc13)CCCC2,x,x,-4.1%[10.9 µM],x,u,12.6µM*
Cc1cnc(NC(=O)CSc2nnc(-c3ccccc3)o2)s1,-7.4%,0.0%,-59.3%,1.6%,10µM*,u
COc1ccc(OCc2cccc(C(=O)O)c2)cc1,3.8%,-0.9%,-90.4%,0.0%,5.01µM*,6.31µM*
O=C(O)c1cccc(COc2ccc(CO)cc2Cl)c1,-5.2%,-0.2%,-93.3%,6.5%,3.98µM*,5.01µM*
COc1ccc2cc(-c3nc4ccc(C(=O)O)cc4[nH]3)c(=O)oc2c1,x,x,-91.2%[10.9 µM],x,2.51µM*,1.58µM*
Cc1ccc2nc(-c3ccc4c(c3)OCCO4)cc(C(=O)O)c2c1,-2.7%,0.3%,-27.9%,1.3%,10µM*,15.8µM*
COc1cn(CC(=O)Nc2ccccc2)c(CN2CCCCC2)cc1=O,x,x,-18.9%[10.9 µM],x,-2.7%,-4.6%
COc1cccc(Nc2ncc3nc(-c4cccs4)c(=O)n(-c4ccccc4)c3n2)c1,u,10µM*,u,3.98µM*,-20.5%,-15.2%
C=CC(=O)OCCOCCOC(=O)C=C,x,0.5%,-26.9%,x,31.6µM*,-1.4%[1.84 µM]
Cc1ccc(-n2c(=O)c3c(c4cc(C)ccc4n3C)n(CC(=O)NCc3ccccc3Cl)c2=O)cc1,x,x,7.4%[10.9 µM],x,17.3%,-3.2%
COc1ccc(-c2nc(SCC(=O)Nc3cccc(C(C)=O)c3)n[nH]2)cc1,x,x,-11.6%[10.9 µM],x,31.6µM*,u
COc1ccc(C(=O)Nc2cc(OC)ccc2OC)cc1,-1.1%,x,-12.6%,1.9%,u,u
Fc1ccc(-c2nnc(Cc3nnc(-c4ccc(F)cc4)o3)o2)cc1,-13.1%,0.3%,6.9%,-2.9%,-2.4%,5.0%
O=C(CC1N=C2c3ccccc3N=C(SCc3ccc(F)cc3)N2C1=O)NC1CCCCC1 (stereo unspecified),x,x,12.7%[10.9 µM],x,-22.2%,-4.1%
CC1=CC(C)(C)Nc2ccc(OC(=O)c3ccco3)cc21,2.5%,-2.4%[9.22 µM],-32.9%,u,u,u
CCCn1ccc2c(OCC(=O)Nc3cc(C)ccc3C)cccc2c1=O,x,x,-12.3%[10.9 µM],x,-13.7%,6.1%
C/C(=N/Nc1ccc2ccccc2n1)c1ccccc1O,-3.9%[9.17 µM],2.6%[9.22 µM],-56.3%[10.9 µM],2.2%[9.22 µM],2.51µM*,3.16µM*
Cc1ccc2nc(-c3sc4nc(C)ccc4c3N)[nH]c2c1,x,x,x,x,10µM*,12.6µM*
O=C(/C=C/N1CCOCC1)c1coc2ccccc12,x,x,x,x,u,15.8µM*
Cc1cccc(Cn2ccn(Cc3ccc(Cl)cc3)c(=O)c2=O)c1,x,x,8.4%[10.9 µM],x,31.6µM*,u
SMILES,UbGFP stabilizer,HBB splicing,Imprint erasure,GFP derepression,p53ts 39C kill,p53ts 32C kill
CCOc1cc(S(=O)(=O)n2c(C)nc3ccccc32)ccc1F,-2.4%,-1.1%,-38.5%,3.2%,21.7%,-10.7%
COc1ccc(/C=C/C(=O)Nc2ccc(Cl)c(Cl)c2)cc1OC,x,x,-7.1%[10.9 µM],x,u,u
CC(=O)c1cccc(NC(=O)c2c(N3CCCC3=O)c3cc(F)ccc3n2C)c1,x,x,8.8%[10.9 µM],x,-26.3%,-1.4%
CCC(C)Nc1ncnc2c1cnn2-c1ccc(F)cc1 (stereo unspecified),x,x,-8.7%[10.9 µM],x,7.94µM*,u
CCOc1ccc2nc(N3CCCC(C(=O)NCCc4ccc(Cl)cc4)C3)sc2c1 (stereo unspecified),x,x,-13.3%[10.9 µM],x,u,-18.4%
CCC1CCCCN1CCCNC(=O)c1cc2c(Cl)nc3ccc(C)cc3c2s1 (stereo unspecified),x,x,-16.0%[10.9 µM],x,12.6µM*,-14.3%
COc1cccc(NC(=O)Cn2c(=O)n(-c3ccccc3)c(=O)c3ccc(C(=O)NCc4ccc5c(c4)OCO5)cc32)c1,x,x,5.7%[10.9 µM],x,12.0%,12.2%
CN(C)c1ccc(/C=N/n2ncc3ccccc32)cc1,9.0%,-1.2%,-68.6%,-1.2%,15.8µM*,12.6µM*
O=C(N/N=C/c1c[nH]c2ccccc12)c1cc(-c2ccc3ccccc3c2)n[nH]1,x,x,x,x,15.8µM*,u
Cc1cc(C(=O)OCC(=O)N2CCOCC2)c2ccccc2n1,-1.0%,-0.4%[57.5 µM],-3.8%,-0.1%,9.4%,5.8%
Cc1ccc(NC2=C/C(=N\S(=O)(=O)c3cccs3)c3ccccc3C2=O)c(C)c1,x,x,x,x,7.08µM*,3.16µM*
COc1cccc(NC(=O)Nc2cc(-c3cn4cccnc4n3)ccc2OC)c1,x,x,-11.5%[10.9 µM],x,10µM*,10µM*
Nc1nc(Nc2cccc(F)c2)nc2ccccc12,-2.2%,x,-85.6%,-1.9%,12.6µM*,u
Cc1ccc2oc3c(c(=O)c2c1)C(c1ccc(F)cc1)N(c1nc(C)c(C)s1)C3=O (stereo unspecified),x,x,-4.7%[10.9 µM],x,7.0%,6.1%
CCCN1CCN(c2cc3c(cc2F)c(=O)c(S(=O)(=O)c2ccc(Cl)cc2)cn3C)CC1,x,x,x,x,x,-2.8%
CC(=O)Nc1cccc2c1C(=O)N(c1cccc(C)c1)C2=O,x,x,x,x,12.1%,-5.9%
CCOc1ccc(OCc2cccc(C(=O)O)c2)cc1,-0.3%,-0.6%,-95.2%,0.0%,2µM*,2.51µM*
CCOc1cccc2c1OC(c1cc(OC)c(OC)c(OC)c1)N1N=C(c3ccc(C)o3)CC21 (stereo unspecified),x,x,x,x,u,11.2µM*
CCCNC(=O)C1CCN(Cc2cc3ccccc3n2Cc2ccccc2)CC1,x,x,-11.2%[10.9 µM],x,-11.0%,2.9%
COc1ccccc1C(=O)Nc1ccc2c(c1)nc(CN1CCN(C(C)=O)CC1)n2C,-2.2%,-1.5%,-24.4%,0.0%,9.2%,19.8%
Cc1ccc(OCC(=O)Nc2ccc(OCc3cc(=O)n4cccc(C)c4n3)cc2)cc1C,x,x,-5.6%[10.9 µM],x,9.2%,2.7%
Cc1nc(NC(=O)c2ccc(Br)s2)sc1C(=O)N(C)C,8.0%,-1.2%,-47.5%,-2.7%,u,12.6µM*
O=C(O)c1cc(-c2cccs2)nc2cc3c(cc12)OCCO3,16.8%,-0.7%,-13.2%,x,10µM*,u
Cc1c(=O)n(OCc2ccccc2F)c2ccccc2[n+]1[O-],1.8%,20µM*,-16.8%,12.6µM*,-6.0%,-11.0%
COc1ccc(-c2cn3cccnc3n2)cc1NC(=O)Nc1cc(C)ccc1C,x,x,-18.9%[10.9 µM],x,u,15.8µM*

# Source: PubChem BioAssay
